{"source": "the supplement of paper PMC8866396", "note": "± gives the standard deviation of the averaged measurements."}
{"tested_on": "IL-6-GFP PC-9GR", "assay": "cell viability (CCK-8 OD) relative to DMSO control (fraction of control); higher = more viable cells", "details": "compound concentration: 10 uM; treatment time: 48 h", "how_it_was_run": "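In 96-well plates, 3000 cells/well of PC-9 or PC-9GR lung cancer cells with lentiviral IL-6-GFP overexpression received each compound of a purchased 510-compound library at a final 10 μM for 48 h. Viability, measured by CCK-8 absorbance, is each well's optical density relative to the vehicle control well. Data come from two independent replicates.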"}
{"smiles": "CCC(=O)OC1(C(=O)SCF)C(C)CC2C3CC(F)C4=CC(=O)C=CC4(C)C3(F)C(O)CC21C", "note": "(centres undefined) [Fluticasone propionate]", "cell viability": "1.06 ± 0.43"}
{"smiles": "CCCCC(=O)OC1(C(=O)CO)C(C)CC2C3CCC4=CC(=O)C=CC4(C)C3(F)C(O)CC21C", "note": "(centres undefined) [Betamethasone Valerate]", "cell viability": "1.11 ± 0.14"}
{"smiles": "O=C([O-])c1cc(N=Nc2ccc(O)c(C(=O)[O-])c2)ccc1O.[Na+].[Na+]", "note": "[Olsalazine Sodium]", "cell viability": "1.12 ± 0.053"}
{"smiles": "CCC1(O)C(=O)OCc2c1cc1n(c2=O)Cc2cc3c(CN(C)C)c(O)ccc3nc2-1", "note": "(centres undefined) [Topotecan]", "cell viability": "0.333 ± 0.19"}
{"smiles": "CC12CCC(=O)C=C1CCC1C2C(O)CC2(C)C1CCC2(O)C(=O)CO", "note": "(centres undefined) [Hydrocortisone]", "cell viability": "1.41 ± 0.42"}
{"smiles": "Cc1nnc(C(=O)NC(C)(C)c2nc(C(=O)NCc3ccc(F)cc3)c(O)c(=O)n2C)o1", "note": "[Raltegravir (MK-0518)]", "cell viability": "1.21 ± 0.063"}
{"smiles": "CNC1CCC(c2ccc(Cl)c(Cl)c2)c2ccccc21.Cl", "note": "(centres undefined) [Sertraline HCl]", "cell viability": "0.338 ± 0.063"}
{"smiles": "O=S1(=O)CCN(CN2CCS(=O)(=O)NC2)CN1", "note": "[Taurolidine]", "cell viability": "1.22 ± 0.27"}
{"smiles": "C#Cc1cccc(Nc2ncnc3cc(OCCOC)c(OCCOC)cc23)c1.Cl", "note": "[Erlotinib HCl (OSI-744)]", "cell viability": "0.817 ± 0.21"}
{"smiles": "CC12CCC(CC1)C(C)(C)O2", "note": "[Eucalyptol]", "cell viability": "1.29 ± 0.37"}
{"smiles": "CC(=O)OC(C)OC(=O)C(C)c1ccc(-c2ccccc2)c(F)c1", "note": "(centres undefined) [Flurbiprofen Axetil]", "cell viability": "1.17 ± 0.29"}
{"smiles": "CNCC(O)c1ccc(O)c(O)c1.O=C(O)C(O)C(O)C(=O)O", "note": "(centres undefined) [Epinephrine bitartrate]", "cell viability": "1.17 ± 0.15"}
{"smiles": "COc1ccnc(CS(=O)c2nc3ccc(-n4cccc4)cc3[nH]2)c1C", "note": "(centres undefined) [Ilaprazole]", "cell viability": "1.17 ± 0.38"}
{"smiles": "O=C(CCCc1ccccc1)[O][Na]", "note": "[Sodium Phenylbutyrate]", "cell viability": "0.51 ± 0.067"}
{"smiles": "Cc1nc(Nc2ccc(F)cc2)nc(N2CCc3ccccc3C2C)c1C.Cl", "note": "(centres undefined) [Revaprazan Hydrochloride]", "cell viability": "1.63 ± 0.64"}
{"smiles": "CO/N=C(\\C(=O)NC1C(=O)N2C(C(=O)OCOC(=O)C(C)(C)C)=C(C)CSC12)c1csc(N)n1.Cl", "note": "(centres undefined) [Cefetamet pivoxil hydrochloride]", "cell viability": "1.25 ± 0.28"}
{"smiles": "CC(=O)OCC1OC(n2ccc(=O)[nH]c2=O)C(OC(C)=O)C1OC(C)=O", "note": "(centres undefined) [uridine triacetate]", "cell viability": "1.59 ± 0.3"}
{"smiles": "COC(=O)C(Cc1ccccc1)NC(=O)C(N)CC(=O)O", "note": "(centres undefined) [Aspartame]", "cell viability": "1.08 ± 0.091"}
{"smiles": "CC(CN1c2ccccc2Sc2ccccc21)N(C)C.Cl", "note": "(centres undefined) [Promethazine HCl]", "cell viability": "0.929 ± 0.013"}
{"smiles": "COC1CC2CCC(C)C(O)(O2)C(=O)C(=O)N2CCCCC2C(=O)OC(C(C)CC2CCC(OCCO)C(OC)C2)CC(=O)C(C)/C=C(\\C)C(O)C(OC)C(=O)C(C)CC(C)/C=C/C=C/C=C/1C", "note": "(centres undefined) [Everolimus (RAD001)]", "cell viability": "0.985 ± 0.068"}
{"smiles": "Cc1nc(-c2ccc(OCC(C)C)c(C#N)c2)sc1C(=O)O", "note": "[Febuxostat]", "cell viability": "1.38 ± 0.24"}
{"smiles": "O=C(O)COc1nn(Cc2ccccc2)c2ccccc12", "note": "[Bendazac]", "cell viability": "1.85 ± 0.092"}
{"smiles": "Cc1cc(C(C)(C)C)cc(C)c1CC1=NCCN1", "note": "[Xylometazoline]", "cell viability": "0.674 ± 0.26"}
{"smiles": "CC(C)C(=O)OCC(=O)C12OC(C3CCCCC3)OC1CC1C3CCC4=CC(=O)C=CC4(C)C3C(O)CC12C", "note": "(centres undefined) [Ciclesonide]", "cell viability": "0.855 ± 0.11"}
{"smiles": "CC(=O)OC1(C(C)=O)CCC2C3C=C(C)C4=CC(=O)CCC4(C)C3CCC21C", "note": "(centres undefined) [Megestrol Acetate]", "cell viability": "1.22 ± 0.09"}
{"smiles": "COc1nc(N)nc2c1ncn2C1OC(CO)C(O)C1O", "note": "(centres undefined) [Nelarabine]", "cell viability": "1.12 ± 0.017"}
{"smiles": "CC(=O)OC1(C(C)=O)CCC2C3C=C(Cl)C4=CC(=O)C5CC5C4(C)C3CCC21C", "note": "(centres undefined) [Cyproterone Acetate]", "cell viability": "1.13 ± 0.092"}
{"smiles": "Cc1oncc1C(=O)Nc1ccc(C(F)(F)F)cc1", "note": "[Leflunomide]", "cell viability": "1.1 ± 0.067"}
{"smiles": "CC(C)(O)c1ccccc1CCC(SCC1(CC(=O)O)CC1)c1cccc(/C=C/c2ccc3ccc(Cl)cc3n2)c1", "note": "(centres undefined) [Montelukast]", "cell viability": "1.11 ± 0.26"}
{"smiles": "CN1CCC(=C2c3ccccc3C=Cc3ccccc32)CC1.Cl", "note": "[Cyproheptadine hydrochloride]", "cell viability": "0.784 ± 0.082"}
{"smiles": "CS(=O)(=O)c1ccc(C(=O)Nc2ccc(Cl)c(-c3ccccn3)c2)c(Cl)c1", "note": "[Vismodegib (GDC-0449)]", "cell viability": "1.05 ± 0.072"}
{"smiles": "COC(=O)CC(O)(CCCC(C)(C)O)C(=O)OC1C(OC)=CC23CCCN2CCc2cc4c(cc2C13)OCO4", "note": "(centres undefined) [Homoharringtonine]", "cell viability": "0.275 ± 0.17"}
{"smiles": "CNC(=O)c1cc(Oc2ccc(NC(=O)Nc3ccc(Cl)c(C(F)(F)F)c3)c(F)c2)ccn1.O", "note": "[Regorafenib Monohydrate]", "cell viability": "0.659 ± 0.32"}
{"smiles": "Nc1ccc(O)c(C(=O)O)c1", "note": "[Mesalamine]", "cell viability": "1.27 ± 0.035"}
{"smiles": "COc1cccc2c1C(=O)c1c(O)c3c(c(O)c1C2=O)CC(O)(C(C)=O)CC3OC1CC(N)C(O)C(C)O1.Cl", "note": "(centres undefined) [Daunorubicin HCl]", "cell viability": "0.0902 ± 0.071"}
{"smiles": "CN(C)c1nc(N(C)C)nc(N(C)C)n1", "note": "[Altretamine]", "cell viability": "1.25 ± 0.047"}
{"smiles": "CCS(=O)(=O)N1CC(CC#N)(n2cc(-c3ncnc4[nH]ccc34)cn2)C1.O=P(O)(O)O", "note": "[Baricitinib phosphate]", "cell viability": "0.391 ± 0.7"}
{"smiles": "Cc1ccc(C(C)C)c(O)c1", "note": "[Thymol]", "cell viability": "0.9 ± 0.16"}
{"smiles": "C=C(NC(=O)C(=C)NC(=O)c1csc(C2=NC3c4csc(n4)C4NC(=O)c5csc(n5)C(C(C)(O)C(C)O)NC(=O)C5CSC(=N5)/C(=C/C)NC(=O)C(C(C)O)NC(=O)c5csc(n5)C3(CC2)NC(=O)C(C)NC(=O)C(=C)NC(=O)C(C)NC(=O)C(C(C)CC)NC2C=Cc3c(C(C)O)cc(nc3C2O)C(=O)OC4C)n1)C(N)=O", "note": "(centres undefined) [Thiostrepton]", "cell viability": "0.184 ± 0.083"}
